# 15-hLO-2 inh = qHTS Assay for Inhibitors of 15-hLO-2 (15-human lipoxygenase 2). AID 881, 2007. actives 0.56% (n = 110,000). purified 15hLO-2, xylenol orange hydroperoxide absorbance. Potency, µM (doses to about 57.1 µM), inactives show top-dose activity change, negative = inhibition, most hits filed as inhibitors; note: % is set by controls: 0 for no effect and ±100 for the full control effect; nearly all actives have a fitted effect of over 60% in size
#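 Screening format was qHTS against 50 nM purified 15hLO-2 in Hepes pH 7.5 with detergent. Activity follows hydroperoxide formation from 45 uM arachidonic acid, measured as 573:405 nm absorbance ratio of the ferric-xylenol orange complex.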
# Casp1 inh = qHTS Assay for Allosteric/Competitive Inhibitors of Caspase-1; Caspase-1 enzyme, Ac-WEHD-AFC fluorogenic rate; Potency, µM (top dose mostly 57.5 µM), for inactives: at the highest dose activity change, negative = inhibition, actives largely listed as inhibitors; actives 0.03% (n = 75,000);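 note: plate controls were vehicle for no effect and no substrate for full effect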
# ALOX15 inhib = qHTS Assay for Inhibitors of 15-hLO (15-human lipoxygenase). Polyunsaturated fatty acid lipoxygenase ALOX15 (Homo sapiens), P16050. purified 15hLO-1, xylenol orange hydroperoxide absorbance. Potency, µM (series often up to 57.1 µM), without a hit: at the top dose activity change, negative = inhibition, most hits filed as inhibitors. actives 1.4% (n = 74,000). AID 887, 2007; note: % is set by controls: 0 for no effect and ±100 for the full control effect; nearly all actives have a fitted effect of over 55% in size
#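 40 nM 15hLO-1 + cpd, 15 min RT; start w/ 50 uM AA (final), 6 min RT; stop/detect w/ 200 uM XO + 300 uM Fe(II) in 50 mM H2SO4, 30 min; A573/A405. Buffer 25 mM Hepes pH 7.5, 0.01% Triton X-100. No-enzyme wells as negative control.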
# Casp7 inh = qHTS Assay for Allosteric/Competitive Inhibitors of Caspase-7 | P55210 | recombinant caspase-7, Ac-DEVD-AFC fluorescence rate | actives 0.02% (n = 75,000) | Potency, µM (top dose mostly 57.5 µM), for inactives: at the top dose activity change, negative = inhibition, usual class: inhibitors; active = well fitted inhibition curve with a large enough effect in the main read-out, with a control signal flat, not every such curve was filed as active; inconclusive = small, poorly fitted or top-dose-only effect, or a change in a side signal; note: % of control where 0% means no effect
# ERK AVP block = qHTS Assay for Inhibitors of the ERK Signaling Pathway using a Homogeneous Screening Assay; HEK293-V1b, vasopressin-stimulated pERK AlphaScreen; Potency, µM (series often up to 57.5 µM), inactives show at the top dose activity, negative = inhibition, usual class: inhibitors; actives 0.99% (n = 72,000); note: % is set by controls: 0 for no effect and ±100 for the full control effect; nearly all actives have a fitted effect of over 55% in size
#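 qHTS, compounds titrated on V1b-expressing HEK293 cells. Preincubation 30 min at 37C, vasopressin 25 nM for 5 min, lysis 10 min, bead incubation 5 hr at room temperature.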
# * = called active by the depositor; ? = inconclusive; / = no result given; ! = not confirmed by another sample; [ ] = another dose, or the depositor's remark. A selection: hits, their analogues and other compounds. The true share with any hit is near 1.7%. Unless noted, calls come from the whole dose curve; as a rule, active = well fitted curve in the direction sought with a large enough effect; inconclusive = small, poorly fitted or top-dose-only effect, or another doubt; inactive = no such curve, though single readings can be large; an effect the other way counts as inactive or inconclusive. Potency is the fitted concentration of half-maximal effect.
SMILES,15-hLO-2 inh,Casp1 inh,ALOX15 inhib,Casp7 inh,ERK AVP block
C[C@@H](O)CN(CCN(C[C@@H](C)O)C[C@@H](C)O)C[C@@H](C)O.O=[N+]([O-])O.[Cu],?,-0.5%[11.5 µM],3.98µM*,-3.9%[11.5 µM],-14.4%[11.5 µM]
O=C(O)c1cc[c]([Hg][S]c2ncnc3nc[nH]c23)cc1,2.51µM*,-3.9%[11.5 µM],0.794µM*,-3.8%[11.5 µM],4.0%[11.5 µM]
CCN(CC)C(=O)N[C@H]1C[C@H]2c3cccc4[nH]cc(c34)C[C@@H]2N(C)C1,11.9%,-0.7%,?,0.7%,13.8%
CC(=O)O.CC(=O)O.[Cd],-19.8%,-5.5%,15.8µM*,3.8%,0.9%
CN(C)C(=O)Nc1cccc(OC(=O)N(C)C)c1,6.9%,2.6%,7.6%,0.5%,0.6%
COc1cc2c(cc1O)-c1c(O)c(OC)cc3c1[C@H](C2)N(C)CC3,-10.3%,31.6µM*,-10.7%[25.6 µM],-26.9%,11.1%
Cn1ncnc2c(=O)n(C)c(=O)nc1-2,-25.4%,12.6µM*,-12.2%,?,19.0%
O=C1C=C2C(=CCOC2O)O1 (centres undefined),26.9%,-4.6%,-0.1%,-1.4%,31.6µM*
CCCN1CCC[C@H](c2cccc(C#N)c2)C1,5.7%,?,-2.3%,-2.4%,4.1%
Ic1ccccc1CN[C@@H]1C2CCN(CC2)[C@H]1C(c1ccccc1)c1ccccc1,35.8%,2.7%,23.8%,-2.3%,17.4%
C[C@@H]1Cc2cc3c(cc2C(c2ccc(N)cc2)=NN1)OCO3,14.1%,1.1%,?,-0.4%,?
COc1cc2c(cc1O)C[C@@H]1c3c(cc(O)c(OC)c3-2)CCN1C,-3.3%[11.4 µM],-3.6%[11.5 µM],1.1%[11.4 µM],1.8%[11.5 µM],-11.1%[11.5 µM]
CO[C@@H]1CC=C2CCN3CCC4=C(CC(=O)OC4)[C@]23C1,-4.6%,1.7%,5.5%,0.7%,0.0%
CC(=NCc1ccco1)c1c(O)n(C)c(=O)n(C)c1=O,-4.2%,0.1%,2.8%,-2.1%,-8.2%
O=S(=O)(NCCO)c1cc[c]([Sb](=[O])([OH])[OH])cc1,4.6%[11.4 µM],-0.2%[11.5 µM],15.5%[11.4 µM],-2.6%[11.5 µM],0.8%[11.5 µM]
CCn1cnc2c(Nc3cccc(Cl)c3)nc(N[C@@H]3CCCC[C@H]3N)nc21,44.6%,-3.4%,?,-1.6%,38.2%
COc1ccc(C2=NCC(=O)N(CC(=O)NCc3ccco3)c3sc4c(c32)CCCC4)cc1,-18.2%,-4.0%,?,-6.1%,-8.3%
N#CS.N=C=S.N=C=S.[Cu].[NH2-].[NH2-].[NH2-].[NH2-].c1ccc2ncccc2c1,?,-1.4%[11.5 µM],2.51µM*,0.6%[11.5 µM],5.6%[11.5 µM]
C=CCN1CCc2cccc3c2[C@@H]1Cc1ccc(O)c(O)c1-3,6.31µM*,1.5%,?,0.6%,?
COc1cc2c(cc1OC)[C@@H]1C(=O)c3ccc(OC)c(CC=C(C)C)c3OC1CO2 (some centres undefined),21.6%,-15.9%,15.8µM*,-5.7%,-11.3%
Cc1cccc(C2=NCC(=O)N(CC(=O)NCc3ccco3)c3sc4c(c32)CCCC4)c1,?,-3.9%,25.1µM*,-3.2%,5.5%
CCn1c(N)c(C(=O)NC)sc1=S,3.5%,1.1%,3.98µM*,0.0%,-1.3%
NC(N)=Nc1ccc2[nH]c3c(c2c1)C[C@]1(O)[C@@H]2Cc4ccc(O)c5c4[C@]1(CCN2CC1CC1)[C@H]3O5,?,2.7%,1.26µM*,-11.1%,?
C[C@H]1[C@@H](O)[C@@H](C)/C=C\C=CCC\C=C/C=C\C=C/C=C[C@@H](O[C@H]2O[C@@H](C)[C@@H](O)[C@@H](N)[C@@H]2O)C[C@@H]2O[C@@](O)(C[C@@H](O)[C@H]2C(=O)O)C[C@@H](O)[C@@H](O)CC[C@@H](O)C[C@@H](O)C[C@@H](O)CC(=O)O[C@H]1C,18.3%[25.6 µM],-1.0%[25.7 µM],7.94µM*,-1.5%[25.7 µM],-8.7%[25.7 µM]
CC[C@H](CO)NC(=O)[C@@H]1C=C2c3cccc4c3c(cn4C)C[C@@H]2N(C)C1,-7.9%,-2.3%,-8.8%,-8.6%,-1.0%
SMILES,15-hLO-2 inh,Casp1 inh,ALOX15 inhib,Casp7 inh,ERK AVP block
Nc1c(C(=O)NCCN2CCOCC2)c2nc3ccccc3nc2n1Cc1ccco1,-7.2%,/,12.6µM*,?,15.8µM*
C[N+]1(C)CCc2cc3c(cc2[C@@H]1[C@@H]1OC(=O)c2c1ccc1c2OCO1)OCO3,6.6%,-9.2%,7.7%,-18.3%,-1.1%
CC(=O)[O-].CC(=O)[O-].CC(=O)[O-].[Cr+3],6.2%,-5.7%,-0.1%,-0.8%,2.5%
COC(=O)Nc1cccc(OC(=O)Nc2cccc(C)c2)c1,-10.7%,-3.1%,-29.1%,-1.5%,31.6µM*
c1ccc(CCCN2CCN(CCOC(c3ccccc3)c3ccccc3)CC2)cc1,17.3%,-2.5%,25.1µM*,-0.8%,?
CC(C)N[C@@H](C)Cc1ccc(I)cc1,15.9%,-1.7%,3.2%,1.2%,20.0%
CC(=O)OCC1=C(C(=O)[O-])N2C(=O)[C@@H](NC(=O)CCC[C@@H](N)C(=O)[O-])[C@@H]2SC1.[Zn+2],-10.3%,2.6%,25.1µM*,-1.3%,11.0%
Cc1cc(C)cc(OP(=O)(Oc2cc(C)cc(C)c2)Oc2cc(C)cc(C)c2)c1,4.5%,-3.6%,-12.2%,-3.4%,45.8%
C[C@@]12CC[C@@H]3c4ccc(O)cc4C[C@H](CCCCCCCCCS(=O)CCCC(F)(F)C(F)(F)F)[C@H]3[C@@H]1CC[C@@H]2O (some centres undefined),1.6%,-0.9%,?,-2.0%,8.6%
C/C=C(\C)C(=O)O[C@@H]1C(C)=C2[C@H]([C@@H]1OC(=O)CCCCCCC)[C@@](C)(OC(C)=O)C[C@@H](OC(=O)CCC)[C@@]1(O)[C@H]2OC(=O)[C@]1(C)O,14.2%,1.9%,20µM*,1.0%,20.2%
CN(C)c1ccc(N)cc1,?,-3.7%,?,-1.4%,?
CC(C)CC(N(C)C)C1(c2ccc(Cl)cc2)CCC1 (centres undefined),32.4%,-2.9%,20µM*!,-0.3%,?
O=C1C(Cl)=C(Cl)C(=O)C(Cl)=C1Cl,?,-1.3%,0.159µM*,-4.7%,?
COc1cc2c(cc1OC)[C@@H]1C(=O)c3ccc4c(c3OC1CO2)CC(C(C)C)O4 (some centres undefined),1.6%,-2.1%,-0.2%,0.8%,-14.8%
C=CCN1C[C@@H](C)N([C@H](c2ccc(C(=O)N(CC)CC)cc2)c2cccc(OC)c2)C[C@H]1C,17.2%,-1.8%,11.6%,0.9%,-1.5%
C[C@@]12C=CC(=O)C=C1CC[C@@H]1C2=CC[C@]2(C)[C@@H]1CC[C@H]2C(=O)CN1CCN(c2cc(N3CCCC3)nc(N3CCCC3)n2)CC1,-9.2%,2.5%,?,0.4%,?
O=C(NC1(C(F)(F)F)Oc2ccccc2O1)N1CCC2(CC1)OCCO2,/,-0.1%,-27.2%,0.7%,1.4%
C=CCc1c(C)[nH]c(=S)c(C#N)c1C,12.6µM*,-2.6%,15.8µM*,-0.4%,-15.0%
Cn1c(O)c(C=NCc2ccco2)c(=O)n(C)c1=O,2.1%,-3.7%,31.6µM*,-0.3%,?

# Screening results: PubChem, National Center for Advancing Translational Sciences (NCATS)
